Source: PubChem (National Center for Advancing Translational Sciences (NCATS))
Lamin A splicing: LMNA splicing modulation; HeLa LMNA splicing GFP/RFP minigene ratio, 48 h; Potency, µM (series often up to 46.1 µM), hits mostly inhibitors; actives 0.01% (n = 200,000); active means well fitted inhibition curve with a large enough effect in the signal ratio, with a control signal flat, not every such curve was filed as active; inconclusive means small, poorly fitted or top-dose-only effect, or effect the other way, or a change in a side signal; the % refers to the signal ratio
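S3 HeLa stable clones carrying a lamin A-EGFP splicing minigene plus DsRed2 were seeded at 600 cells/well in Opti-MEM with 2% FBS, pin-dosed and incubated 48 h at 37°C. Acumen cytometry (488 nm) gave the GFP/RFP total-intensity ratio.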
CXXC DNA block: MLL CXXC-DNA interaction inhibition | Q03164 | AID 2662 | Potency, µM (titrated, usually from 115 µM), most hits filed as inhibitors | actives 0.037% (n = 290,000) | MLL-CXXC / FITC-HOXA9 DNA fluorescence polarization; active means well fitted inhibition curve with a large enough effect in the polarisation, with a control signal flat, not every such curve was filed as active; inconclusive means small, poorly fitted or top-dose-only effect, or effect the other way, or a change in a side signal; inactive means no such curve, though single readings can be large or run the other way; the % refers to the polarisation
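Purified MLL-CXXC (added from a 7 uM solution) was preincubated 5 min at ambient with pinned compounds in 50 mM Tris-HCl pH 7.5, 50 mM NaCl, 1 mM DTT, 0.05% BSA. Fluorescein-labeled HOX-A9 DNA (50 nM solution) followed, 30 min, then polarization read.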
Menin MLL FP TR: displaces Texas Red mutant MLL peptide from human menin; Potency, µM (top dose mostly 61.6 µM), actives largely listed as inhibitors; AID 1768; actives 0.23% (n = 270,000); O00255; Menin + Texas Red MLL mutant peptide, fluorescence polarization; active means well fitted inhibition curve with a large enough effect in the polarisation, with a control signal flat, not every such curve was filed as active; inconclusive means small, poorly fitted or top-dose-only effect, or effect the other way, or a change in a side signal; inactive means no such curve, though single readings can be large or run the other way; the % refers to the polarisation
Epigenetic reg: derepresses silenced GFP reporter in murine cells. actives 0.2% (n = 280,000). Potency, µM (titrated, usually from 53.9 µM), hits mostly activators. murine LDR cells, GFP reporter derepression, 30 h; active means well fitted activation curve with a large enough effect; inconclusive means small, poorly fitted or top-dose-only effect; further: nearly all actives have a fitted effect of over 60% in size
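Murine LDR cells carrying a silenced, genomically integrated CMV-driven GFP reporter were exposed to compound for 30 hours at 37 C. After PBS washes, GFP-positive cells (20–120 um objects) were counted by laser-scanning microplate cytometry.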
Menin MLL FP FL: displaces fluorescein MLL peptide from human menin; 290,000 tested, under 10 active; FP activity change, % at 61.4 µM; Fluorescence polarization, fluorescein-MLL peptide displacement from menin; AID 1766; active means well fitted curve in the direction sought with a large enough effect in the polarisation, not every such curve was filed as active; inconclusive means small, poorly fitted or top-dose-only effect, or effect the other way, or a change in a side signal; inactive means no such curve, though single readings can be large or run the other way; the % refers to the polarisation
Each line names hits and unclear results; the compound was inactive in the other large screens. This is a sample that favours compounds with a hit; in the whole collection about 0.26% have one here.

CC(=O)Nc1ccc(-c2cc(-c3ccc(NC(C)=O)cc3)nc(-c3ccccc3)n2)cc1	Menin MLL FP TR 6.3µM, Epigenetic reg inconclusive
COc1ccc2nc(NC(=O)C3CCN(S(=O)(=O)c4cccs4)CC3)sc2c1	Lamin A splicing inconclusive (no result: Menin MLL FP TR)
CCc1ccc(C2=NN(S(C)(=O)=O)C(c3cccs3)C2)cc1 (stereo not drawn)	Lamin A splicing inconclusive, Epigenetic reg 18µM, Menin MLL FP FL inconclusive
O=C(CC1SC(=O)N(c2ccccc2)C1=O)Nc1ccc(Cl)cc1 (stereo not drawn)	none (no result: Lamin A splicing, Menin MLL FP TR)
CC(=O)N1CCN(c2ccc(NCc3cccs3)cc2)CC1	Menin MLL FP TR 28µM
CN(C)c1ccc(/C=C(\C#N)C(=O)Nc2nc3c(s2)CCN(Cc2ccccc2)C3)cc1	CXXC DNA block inconclusive, Epigenetic reg 7.9µM, Menin MLL FP FL inconclusive
CN(C)CCNC(=O)c1ccc(-n2c(=O)c(=O)[nH]c3ccccc32)cc1	none (no result: Lamin A splicing, CXXC DNA block, Menin MLL FP TR, Menin MLL FP FL)
O=C(CC1SC(=NCCc2ccccc2)N(/N=C/c2cccs2)C1=O)Nc1ccc(Cl)cc1 (stereo not drawn)	Menin MLL FP TR 40µM
O=C(N/N=C/c1ccc2c(c1)OCO2)C1COc2ccccc2O1 (stereo not drawn)	none
COc1ccc2nc(NC(=O)C3CCCN(S(=O)(=O)c4cccs4)C3)sc2c1 (stereo not drawn)	Menin MLL FP TR 22µM
Cc1ccc(-c2noc(-c3ccccc3NC(=O)C3CC(=O)N(c4cccc(C)c4)C3)n2)cc1 (stereo not drawn)	Epigenetic reg 16µM (no result: Lamin A splicing, CXXC DNA block, Menin MLL FP TR, Menin MLL FP FL)
NC(C(=O)O)C(O)c1ccc(O)c(O)c1 (stereo not drawn)	Lamin A splicing inconclusive (no result: Epigenetic reg)
COc1oc(=O)c2cc(N)ccc2c1Cl	none (no result: Lamin A splicing, CXXC DNA block, Epigenetic reg)
CN(C)CC(O)Cn1c2ccc(Br)cc2c2cc(Br)ccc21 (stereo not drawn)	none (no result: Lamin A splicing, CXXC DNA block, Menin MLL FP TR, Menin MLL FP FL)
c1cc2c(cc1C1=NNC(=NC3CC3)SC1)OCCO2	Lamin A splicing inconclusive, Epigenetic reg 28µM
COc1cc(/C=C2/CC/C(=C/c3ccc(O)c(OC)c3)C2=O)ccc1O	Epigenetic reg 25µM, Menin MLL FP FL inconclusive (no result: Lamin A splicing, Menin MLL FP TR)
C=C1CCC[C@]2(C)C[C@H]3OC(=O)[C@H](CNCCc4ccccc4OC)C3CC12 (stereo partly drawn)	Menin MLL FP TR inconclusive (no result: Lamin A splicing, CXXC DNA block)
Cc1ccc(-c2noc(-c3ccccc3NC(=O)c3ccccc3)n2)cc1	none (no result: Lamin A splicing, CXXC DNA block, Menin MLL FP TR, Menin MLL FP FL)
Oc1cccc(Nc2c3ccccc3nc3ccccc23)c1	Menin MLL FP TR 32µM (no result: Lamin A splicing, Epigenetic reg)
CCCCN=C1NN=C(c2ccc3c(c2)OCCO3)CS1	none
O=C(NCCN1CCCCC1)c1ccc(-n2c(=O)c(=O)[nH]c3ccccc32)cc1	none (no result: Lamin A splicing, CXXC DNA block, Menin MLL FP TR, Menin MLL FP FL)
CCOC(=O)c1sc2cc([N+](=O)[O-])cc(SCC(C)C)c2c1N	Epigenetic reg 3.2µM, Menin MLL FP FL inconclusive (no result: Menin MLL FP TR)
CO/N=C(/C(=O)N[C@@H]1C(=O)N2C(C(=O)O)=CCS[C@H]12)c1csc(N)n1	none (no result: Lamin A splicing, Epigenetic reg)
O=C(N/N=C\C=C\c1ccc2c(c1)OCO2)C1COc2cc3ccccc3cc2O1 (stereo not drawn)	Menin MLL FP TR 20µM
CCN1/C(=C/c2ccc3cc(C)ccc3[n+]2CC)Sc2cc(C)c(C)cc21	Lamin A splicing inconclusive, CXXC DNA block inconclusive, Menin MLL FP TR inconclusive, Epigenetic reg 25µM, Menin MLL FP FL inconclusive
O=C1C=CC(=O)C2=C1C1c3ccccc3C2c2ccccc21	Menin MLL FP TR inconclusive (no result: Lamin A splicing, CXXC DNA block)
CC(=O)N1CCN(c2ccc(NCc3ccc(C)s3)cc2)CC1	none
O=C(NCCCNc1ccc(C(F)(F)F)cc1[N+](=O)[O-])c1ccc(F)cc1	Epigenetic reg 18µM
CSc1ccc(/C=c2\s/c(=C\C(=O)C(C)(C)C)n(CC(=O)NCCC3=CCCCC3)c2=O)cc1	CXXC DNA block inconclusive, Epigenetic reg 20µM, Menin MLL FP FL inconclusive
CCc1ccc(/C=C2\CN(CC)Cc3c2nc2ccccc2c3C(=O)O)cc1	Menin MLL FP TR inconclusive, Epigenetic reg 16µM, Menin MLL FP FL inconclusive
CCOC(=O)/C(=C\C=C1/Sc2ccccc2N1CC)C(C)=O	CXXC DNA block inconclusive, Epigenetic reg 16µM, Menin MLL FP FL inconclusive
O=C(O)c1ccccc1NS(=O)(=O)c1ccc(F)c(Cl)c1	none (no result: Lamin A splicing, CXXC DNA block, Menin MLL FP TR, Menin MLL FP FL)
COc1ccc([C@@H]2CC(=O)c3c(O)cc(O[C@@H]4O[C@H](CO)[C@@H](O)[C@H](O)[C@H]4O[C@@H]4O[C@@H](C)[C@H](O)[C@@H](O)[C@H]4O)cc3O2)cc1	none (no result: Lamin A splicing, CXXC DNA block, Epigenetic reg)
CC(=O)c1cccc(NC(=O)/C=C/c2ccc([N+](=O)[O-])s2)c1	Menin MLL FP TR inconclusive, Epigenetic reg 4µM, Menin MLL FP FL inconclusive (no result: Lamin A splicing)
CCN(CC)CCNC(=O)c1ccc(Cc2nc3ccccc3[nH]2)cc1	none (no result: Lamin A splicing, CXXC DNA block, Menin MLL FP TR, Menin MLL FP FL)
O=[N+]([O-])c1ccc2[nH]c(O)c(N=Nc3ccc(F)cc3)c2c1	Menin MLL FP TR inconclusive, Menin MLL FP FL inconclusive (no result: Lamin A splicing, Epigenetic reg)
O=C(O)C1CC(CCCP(=O)(O)O)CCN1 (stereo not drawn)	none (no result: Lamin A splicing, CXXC DNA block, Epigenetic reg)
N#Cc1c(C(F)(F)F)cc(-c2ccccc2)nc1SCc1nc(N)nc(N2CCOCC2)n1	Epigenetic reg 6.3µM, Menin MLL FP FL inconclusive
COc1cc2nc(/C=C/c3ccc(N(C)C)cc3)sc2cc1SC	Lamin A splicing inconclusive, CXXC DNA block inconclusive, Menin MLL FP TR inconclusive, Epigenetic reg 11µM, Menin MLL FP FL inconclusive
Cc1ccc(CNC(=O)Cn2cc(C(=O)c3ccc(F)cc3)c(=O)c3ccc(C)nc32)cc1	none (no result: CXXC DNA block, Menin MLL FP TR, Menin MLL FP FL)
CCOC(=O)c1cc(N)cc([N+](=O)[O-])c1	none
Cc1ccccc1NC(=O)/C=C/c1ccc([N+](=O)[O-])s1	Lamin A splicing inconclusive, Epigenetic reg 3.5µM, Menin MLL FP FL inconclusive
CCN(CC)S(=O)(=O)c1cc([N+](=O)[O-])ccc1N=Nc1c(O)[nH]c2ccccc12	Epigenetic reg 18µM, Menin MLL FP FL inconclusive
Cc1nonc1NC(=O)CSc1nc2c(C)cccc2cc1C#N	Epigenetic reg 16µM, Menin MLL FP FL inconclusive
N[C@H](CSSC[C@@H](N)C(=O)O)C(=O)O	none (no result: Lamin A splicing, CXXC DNA block, Epigenetic reg)
CCc1ccc(NC(=O)c2sc3nc(C)c(C(=O)Nc4ccc(C)cc4C)c(-c4ccco4)c3c2N)cc1	Epigenetic reg 18µM (no result: Lamin A splicing, CXXC DNA block, Menin MLL FP TR, Menin MLL FP FL)
COC(=O)c1ccc(Cl)cc1NC(=O)N1CC=C(c2c[nH]c3ccccc23)CC1	Epigenetic reg 28µM (no result: Lamin A splicing, CXXC DNA block, Menin MLL FP TR, Menin MLL FP FL)
CCc1ccc(C(=O)c2cn(CC(=O)Nc3cc(F)ccc3F)c3nc(C)ccc3c2=O)cc1	Epigenetic reg 20µM (no result: Lamin A splicing, CXXC DNA block, Menin MLL FP TR, Menin MLL FP FL)
Cc1ccc(C(=O)NCCCNc2ccc(C(F)(F)F)cc2[N+](=O)[O-])cc1	none
